Test [1] has as its target Progesterone receptor (Homo sapiens) (UniProt P06401). Kind of test: qHTS assay to identify small molecule antagonists of the progesterone receptor (PR) signaling pathway (AID 1346795; active means well fitted inhibition curve with a large enough effect in the signal ratio in the repeat runs, not every such curve was filed as active; the % refers to the signal ratio; further: potency means the concentration at half of the fitted maximal effect). The method in brief:
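Inhibition of R5020-induced (1 nM final) beta-lactamase reporter signal in PR-UAS-bla HEK293T cells was scored by FRET fluorescence after overnight (16 hr) compound treatment.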

Test [2] in a line: qHTS assay to identify small molecule antagonists of the progesterone receptor (PR) signaling pathway - cell viability counter screen (AID 1346798). Further: nearly all actives have a fitted effect of over 50% in size. Further: potency means the concentration at half of the fitted maximal effect. The essentials: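 ATP content as viability readout: CellTiter-Glo luminescence, 30 min room temperature, in PR-UAS-bla HEK293T cells after 16 hr compound/R5020 treatment at 37C and 5% CO2.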
A short description of test [3]: qHTS assay to identify small molecule agonists of the progesterone receptor (PR) signaling pathway - cell viability counter screen (AID 1346799; calls by dose curve; further: nearly all actives have a fitted effect of over 45% in size; further: potency means the concentration at half of the fitted maximal effect). The essentials:
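Cytotoxicity in PR-bla HEK293T cells: 16 h compound, 37C; CellTiter-Glo added post-FRET read; luminescence after 30 min RT.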
Background: qHTS replaces the single test concentration by a dilution series.

Test [4] can be described thus: qHTS assay to identify small molecule antagonists of the TGF-beta/Smad signaling pathway - cell viability counter screen (AID 1346824). Further: nearly all actives have a fitted effect of over 50% in size. The essentials:
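SBE-bla HEK 293T cells were plated overnight at 37 C, then given compounds in DMSO plus TGF-beta1 (added as 0.25 ng/mL solution) for 5 hr. After the bla read, CellTiter-Glo was added to the same wells and luminescence read after 30 min at room temperature.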

Test [5] is described as follows: qHTS assay to identify small molecule agonists of the TGF-beta/Smad signaling pathway - cell viability counter screen (AID 1346829). Further: top concentration of the series differs between compounds; nearly all actives have a fitted effect of over 45% in size. The essentials:
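HEK 293T SBE-bla line, 5 hr compound exposure at 37 C, multiplexed CellTiter-Glo viability read by luminescence.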

Test [6] is described as follows: qHTS assay to identify small molecule agonists of the TGF-beta/Smad signaling pathway (AID 1346859; active means well fitted activation curve with a large enough effect in the signal ratio in the repeat runs, not every such curve was filed as active; the % refers to the signal ratio; further: series mostly up to about 77 µM). The essentials:
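Stable Smad binding element-beta-lactamase HEK 293T cells; 5 hr compound exposure at 37 C under 5% CO2; 2 hr room-temperature substrate step; fluorescence excited at 405 nm, collected at 460 nm and 530 nm.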

The target of test [7] is Thyrotropin-releasing hormone receptor (Homo sapiens) (UniProt P34981). In words: qHTS assay to identify small molecule antagonists of the thyrotropin-releasing hormone receptor (TRHR) signaling pathway (AID 1346877; active means well fitted inhibition curve with a large enough effect in the repeat runs, not every such curve was filed as active; further: series mostly up to about 51 µM). The method in brief: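 Kinetic fluorescence (3 min, 1 s resolution) following stimulation with TRH at 1 nM final; HEK293 cells bearing human TRHR; 5 min compound preincubation at RT; concentration-response over 15 points, triplicates.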

The target is the same in test [8]. Kind of test: qHTS assay to identify small molecule agonists of the thyrotropin-releasing hormone receptor (TRHR) signaling pathway (AID 1346891; calls by dose curve;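 further: HEK293 cells expressing TRHR with calcium dye readout; series mostly up to about 58 µM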). The method in brief:
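In 1536-format, 1500 TRHR-Hek293 cells per well grew 18 h, took up calcium dye for 2 h at 37 °C, received compound, and were read kinetically; 15-point titrations, triplicates.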

Test [9] can be described thus: Human pregnane X receptor (PXR) small molecule agonists, qHTS cell viability counter screen (AID 1346977). Further: nearly all actives have a fitted effect of over 50% in size. Further: potency means the concentration at half of the fitted maximal effect. The method in brief:
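Readout is CellTiter-Fluor fluorescence from PXR-Luc HepG2 cells. Plated cells rested 5hr, then were treated with compounds for 24hr at 37C and 5% CO2, with reagent present during the last hour.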

Test [10] can be described thus: Caspase-3/7 induction in CHO-K1 cells by small molecules, qHTS assay (AID 1346980). Further: nearly all actives have a fitted effect of over 15% in size. The method in brief: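 Wild-type cells were seeded at 1,500 per well and settled 5 hr at 37 C, 5% CO2, then exposed to DMSO-dissolved compounds for 17 hr. Caspase-Glo 3/7 reagent was added, and luminescence was read after 30min at room temperature.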
The nature of test [11]: Caspase-3/7 induction in HepG2 cells by small molecules, qHTS cell viability counter screen (AID 1346981). Further: series mostly up to about 92 µM; nearly all actives have a fitted effect of over 30% in size. The method in brief: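 In this quantitative HTS counter screen, compounds delivered in DMSO were left on unmodified HepG2 cells for 16 hr at 37 C. Viability was then determined fluorometrically with CellTiter-Fluor, in parallel with caspase-3/7 induction in the same wells.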

The target in test [12] is Nuclear receptor subfamily 1 group I member 2 (Homo sapiens) (UniProt O75469). Kind of test: Human pregnane X receptor (PXR) small molecule agonists, qHTS assay (AID 1346982). Further: nearly all actives have a fitted effect of over 35% in size. Further: potency means the concentration at half of the fitted maximal effect. The essentials: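 Reporter HepG2 cells expressing PXR-Luc are cultured in charcoal-stripped FBS (5%), treated with compounds for 24 hr at 37 C, and assayed by ONE-Glo luminescence after 30 min at room temperature.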

Test [13] concerns the target Cytochrome P450 2D6 (Homo sapiens) (UniProt P10635). Kind of test: Cytochrome P450 Family 2 Subfamily D Member 6 (CYP2D6) small molecule antagonists: luciferase reporter qHTS assay (AID 1671196). Further: nearly all actives have a fitted effect of over 50% in size. Further: potency means the concentration at half of the fitted maximal effect. The essentials:
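Test chemicals meet CYP2D6 plus proluciferin substrate (10 min, RT); NADPH regenerating solution then drives turnover for 1 h. Detection reagent halts the reaction; luminescence measured after 20 min.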

Test [14] deals with Cytochrome P450 2C19 (Homo sapiens) (UniProt P33261). In words: Cytochrome P450 Family 2 Subfamily C Member 19 (CYP2C19) small molecule antagonists: luciferase reporter qHTS assay (AID 1671197). Further: nearly all actives have a fitted effect of over 65% in size. Further: potency means the concentration at half of the fitted maximal effect. The method in brief: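 First, compounds are pinned into enzyme-substrate mix and held 10 min at room temperature. Second, NADPH regeneration solution is added and plates incubate 1 h at 37C. Third, detection reagent is added and luminescence read after 20 min.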
(In general: In a reporter assay the amount or activity of a reporter protein is the signal.)

The nature of test [15]: Caspase-3/7 induction in HepG2 cells by small molecules, qHTS assay (AID 1346978). Further: nearly all actives have a fitted effect of over 15% in size. The method in brief: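 Wild-type HepG2 cells (2,000/well) were settled 5 h at 37 C, 5% CO2, then exposed to compounds in DMSO for 17 h. Caspase-3/7 activity was read by luminescence 30 min after adding Caspase-Glo 3/7 reagent at room temperature.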
Test [16] in a line: Caspase-3/7 induction in CHO-K1 cells by small molecules, qHTS cell viability counter screen (AID 1346979). Further: nearly all actives have a fitted effect of over 35% in size. Further: potency means the concentration at half of the fitted maximal effect. The essentials: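 To flag cytotoxic compounds, treated CHO-K1 wild-type cells were given CellTiter-Fluor at 16hr and read fluorescently after 1hr at 37C; the caspase-3/7 luminescence was measured in these same wells.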
In test [17] the target is Nuclear receptor subfamily 1 group I member 2 (Rattus norvegicus) (UniProt Q9R1A7). In words: Rat pregnane X receptor (rPXR) activation by small molecules, qHTS assay (AID 1346983). Further: nearly all actives have a fitted effect of over 20% in size. The settings on record: rPXR luciferase reporter cells, One-Glo luminescence, 24 h; max activation: stronger effect = higher value. The essentials: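 Cell-based rPXR luciferase reporter assay, 2,000 cells per well, rested 5hr at 37 C before compound addition in DMSO, then 24 hr at 37 C. One-Glo reagent was added and luminescence read after 30 min at room temperature.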

The target of test [18] is Nuclear receptor subfamily 1 group I member 2 (Homo sapiens) (UniProt O75469). Kind of test: CYP3A4 induction through human pregnane X receptor (PXR) by small molecules, qHTS assay (AID 1346984). Further: nearly all actives have a fitted effect of over 40% in size. Further: potency means the concentration at half of the fitted maximal effect. The essentials:
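Induction measured in HepG2-based DPX-2 cells co-expressing human PXR and a CYP3A4 promoter-driven luciferase. After a 24-hour compound exposure, cells received CYP3A4 luciferin substrate at 3uM final for 3 hours, and light output was then recorded.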

In test [19] the target is Progesterone receptor (Homo sapiens) (UniProt P06401). In words: qHTS assay to identify small molecule agonists of the progesterone receptor (PR) signaling pathway (AID 1346784; calls by dose curve; further: nearly all actives have a fitted effect of over 30% in size). The method in brief:
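Using charcoal-stripped serum (2%) to limit endogenous steroids, PR-UAS-bla HEK 293T cells received compounds for 16 hr at 37C after 6 hr plating; beta-lactamase FRET fluorescence was recorded following 2 hr substrate loading at room temperature.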

The target in test [20] is Nuclear receptor subfamily 1 group I member 2 (Homo sapiens) (UniProt O75469). In words: Human pregnane X receptor (PXR) activation by small molecules, qHTS assay (AID 1346985). Further: nearly all actives have a fitted effect of over 40% in size. The essentials:
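DPX-2 cells (HepG2 co-transfected with a PXR response element and a CYP3A4-promoter luciferase construct) were seeded at 2,000 per well, rested 5 hr at 37C, then exposed to DMSO-dissolved compounds for 24 hr. Activation was read as luciferase luminescence.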

The values below come from PubChem BioAssay (Tox21).

SMILES strings stand for the structures. Unmarked numbers belong to inactive results. Records with an inconclusive call do not appear. The source made the active and inactive calls. Unless noted, the call rests on the fitted dose curve; in most records, active means well fitted curve in the direction sought with a large enough effect in the repeat runs; inconclusive means weak or mixed curves; inactive means no such curve, though single readings can be large; an effect the other way counts as inactive or inconclusive.
On the % scale 0 is the no-effect control and ±100 the full control effect.

Chain of Progesterone receptor (Homo sapiens) (P06401 whole entry, looked up): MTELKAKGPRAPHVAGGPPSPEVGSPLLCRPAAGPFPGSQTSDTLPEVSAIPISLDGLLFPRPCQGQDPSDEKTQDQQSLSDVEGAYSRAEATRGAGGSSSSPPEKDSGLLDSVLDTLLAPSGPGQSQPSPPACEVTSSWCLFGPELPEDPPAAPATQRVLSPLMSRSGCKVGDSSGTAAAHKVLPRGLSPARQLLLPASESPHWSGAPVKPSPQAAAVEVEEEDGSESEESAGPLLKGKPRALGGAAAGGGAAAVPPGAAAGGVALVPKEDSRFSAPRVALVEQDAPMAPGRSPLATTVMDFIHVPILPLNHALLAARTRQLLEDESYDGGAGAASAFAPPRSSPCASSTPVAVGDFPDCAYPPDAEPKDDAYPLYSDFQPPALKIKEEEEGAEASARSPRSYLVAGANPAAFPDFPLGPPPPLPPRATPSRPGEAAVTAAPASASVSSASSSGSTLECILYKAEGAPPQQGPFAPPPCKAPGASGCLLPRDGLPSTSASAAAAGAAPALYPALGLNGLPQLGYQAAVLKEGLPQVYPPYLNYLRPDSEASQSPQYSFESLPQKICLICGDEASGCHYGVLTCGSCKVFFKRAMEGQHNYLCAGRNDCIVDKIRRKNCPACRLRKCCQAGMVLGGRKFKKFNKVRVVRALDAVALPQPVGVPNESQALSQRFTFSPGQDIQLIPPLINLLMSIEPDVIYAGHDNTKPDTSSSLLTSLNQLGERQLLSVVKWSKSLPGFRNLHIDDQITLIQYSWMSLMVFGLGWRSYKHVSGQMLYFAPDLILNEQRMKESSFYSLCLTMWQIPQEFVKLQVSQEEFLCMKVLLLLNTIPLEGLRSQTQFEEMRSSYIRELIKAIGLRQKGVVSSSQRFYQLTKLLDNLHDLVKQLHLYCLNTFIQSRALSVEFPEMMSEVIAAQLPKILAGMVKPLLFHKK
Chain of Cytochrome P450 2C19 (Homo sapiens) (P33261 whole entry, looked up): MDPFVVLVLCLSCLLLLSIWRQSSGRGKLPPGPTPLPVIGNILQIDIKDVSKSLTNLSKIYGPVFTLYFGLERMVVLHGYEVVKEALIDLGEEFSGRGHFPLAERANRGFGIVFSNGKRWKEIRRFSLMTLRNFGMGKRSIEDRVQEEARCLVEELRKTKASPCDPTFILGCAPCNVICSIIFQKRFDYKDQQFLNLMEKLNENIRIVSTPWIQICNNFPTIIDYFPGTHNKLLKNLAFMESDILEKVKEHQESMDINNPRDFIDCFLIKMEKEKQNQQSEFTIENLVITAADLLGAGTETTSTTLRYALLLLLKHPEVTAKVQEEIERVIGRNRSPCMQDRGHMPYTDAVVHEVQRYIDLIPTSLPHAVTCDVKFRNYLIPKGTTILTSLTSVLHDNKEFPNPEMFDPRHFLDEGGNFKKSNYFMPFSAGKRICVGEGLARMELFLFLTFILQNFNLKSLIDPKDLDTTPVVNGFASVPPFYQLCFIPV
Chain of Cytochrome P450 2D6 (Homo sapiens) (P10635 whole entry, looked up): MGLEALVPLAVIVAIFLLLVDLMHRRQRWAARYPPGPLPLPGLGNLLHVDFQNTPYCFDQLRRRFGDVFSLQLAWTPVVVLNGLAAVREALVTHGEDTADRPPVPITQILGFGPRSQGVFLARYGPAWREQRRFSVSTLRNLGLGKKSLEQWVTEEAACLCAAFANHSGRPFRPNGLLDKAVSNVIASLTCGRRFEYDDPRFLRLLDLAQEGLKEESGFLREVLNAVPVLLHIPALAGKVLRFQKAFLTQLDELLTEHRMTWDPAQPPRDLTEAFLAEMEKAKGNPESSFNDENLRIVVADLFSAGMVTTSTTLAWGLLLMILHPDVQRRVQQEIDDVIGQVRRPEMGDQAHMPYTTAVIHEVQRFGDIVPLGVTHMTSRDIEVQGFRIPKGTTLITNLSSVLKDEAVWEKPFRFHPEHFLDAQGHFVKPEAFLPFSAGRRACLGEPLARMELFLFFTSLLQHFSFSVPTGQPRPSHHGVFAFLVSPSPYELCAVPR
Chain of Thyrotropin-releasing hormone receptor (Homo sapiens) (P34981 whole entry, looked up): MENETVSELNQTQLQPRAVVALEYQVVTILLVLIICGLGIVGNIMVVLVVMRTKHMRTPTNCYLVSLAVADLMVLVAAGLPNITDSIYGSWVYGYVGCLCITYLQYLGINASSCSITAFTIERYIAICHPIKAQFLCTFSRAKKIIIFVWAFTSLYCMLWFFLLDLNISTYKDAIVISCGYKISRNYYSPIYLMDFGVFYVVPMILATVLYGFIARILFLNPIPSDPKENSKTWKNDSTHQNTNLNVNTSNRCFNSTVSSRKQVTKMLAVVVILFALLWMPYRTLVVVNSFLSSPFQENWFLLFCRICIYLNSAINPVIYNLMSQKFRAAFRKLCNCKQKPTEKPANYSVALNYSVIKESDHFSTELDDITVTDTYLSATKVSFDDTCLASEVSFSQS
Chain of Nuclear receptor subfamily 1 group I member 2 (Rattus norvegicus) (Q9R1A7 whole entry, looked up): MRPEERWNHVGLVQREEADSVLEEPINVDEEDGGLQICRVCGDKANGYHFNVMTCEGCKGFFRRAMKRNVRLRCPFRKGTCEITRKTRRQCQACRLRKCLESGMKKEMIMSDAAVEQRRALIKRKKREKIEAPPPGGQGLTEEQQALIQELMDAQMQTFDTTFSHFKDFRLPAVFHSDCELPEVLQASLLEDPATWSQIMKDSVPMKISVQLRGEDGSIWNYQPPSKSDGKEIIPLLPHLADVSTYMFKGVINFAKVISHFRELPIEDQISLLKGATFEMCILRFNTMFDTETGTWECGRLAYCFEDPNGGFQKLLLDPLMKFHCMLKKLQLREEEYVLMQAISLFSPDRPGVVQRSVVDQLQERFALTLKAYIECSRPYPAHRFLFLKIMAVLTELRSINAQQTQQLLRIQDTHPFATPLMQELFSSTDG
Chain of Nuclear receptor subfamily 1 group I member 2 (Homo sapiens) (O75469 whole entry, looked up): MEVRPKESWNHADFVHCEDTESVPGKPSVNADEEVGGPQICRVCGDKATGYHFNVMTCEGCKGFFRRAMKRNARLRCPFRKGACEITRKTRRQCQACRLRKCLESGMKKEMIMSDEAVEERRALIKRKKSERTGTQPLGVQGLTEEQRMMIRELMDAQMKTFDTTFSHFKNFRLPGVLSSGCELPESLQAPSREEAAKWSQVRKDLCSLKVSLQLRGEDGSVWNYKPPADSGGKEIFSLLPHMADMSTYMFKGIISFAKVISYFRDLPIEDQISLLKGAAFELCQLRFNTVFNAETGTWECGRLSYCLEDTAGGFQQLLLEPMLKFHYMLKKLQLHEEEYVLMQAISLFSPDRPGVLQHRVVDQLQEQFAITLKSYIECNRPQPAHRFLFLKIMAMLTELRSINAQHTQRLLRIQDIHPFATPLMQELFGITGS

Turning to `CC(C)CCCC(C)CCO` (stereo not drawn), the Potency entry in test [1], in [2], in test [3], in [4], in [5] and in test [8] was “inactive” each time. Moreover, the Potency entry in test [9], in test [10], in test [11], in test [12], in test [13] and in [14] was “inactive” throughout. Moreover, the call in [6] and in test [7] was inactive.

For `Cn1c(NCCN(CCO)CCCc2ccc([N+](=O)[O-])cc2)cc(=O)n(C)c1=O`, the Potency result in test [2], in test [3], in [4], in [5], in test [8] and in [9] was “inactive” each time. Besides, the Potency result in [16], in test [10], in [11], in test [12], in [18] and in [14] was “inactive” in each case. Besides, the outcome in test [6], in test [7] and in test [15] was inactive. For the same compound, in test [17], the max activation is -2.3%.

As to `CCN(CC)CCOc1ccc2c(c1)C(=O)c1cc(OCCN(CC)CC)ccc1-2`, the Potency in test [2] is 13.3 µM (active); in test [3] it was 16.8 µM (active); in [9] it was 13.3 µM (active); in [16], 26.6 µM (active). The Potency result in test [4], in test [5], in [8], in [10], in test [18] and in test [14] was “inactive” each time. Also, the compound was called inactive in test [6], in [7] and in [15]. For the same compound, the max activation in test [17] is 2.03%.

Take `c1ccc(OCc2ccc(CCCN3CCOCC3)cc2)cc1`: the compound was classed as inactive in test [19], in test [6], in test [7] and in test [15]. The Potency result in test [5], in [8], in [10], in [11], in test [18] and in test [20] was “inactive” each time. For the same compound, the Potency is 2.37 µM (active) in test [12], 15.5 µM (active) in test [13] and 38.9 µM (active) in test [14].

As for `CCCCOCCOCCOCCOCCO`, the result in test [19], in [6], in test [7] and in test [15] was inactive. Moreover, the Potency entry in [4], in [5], in test [8], in test [9], in test [16] and in [10] was “inactive” each time. Moreover, the Potency result in test [11], in test [12] and in test [14] was “inactive” in each case.

With `Oc1ccc(Sc2ccc(O)cc2)cc1`, the Potency in test [1] was 18.1 µM (active); in test [12], 51 µM (active); in test [13] it was 33.3 µM (active); in test [14], 37.3 µM (active). Moreover, the Potency entry in test [5], in [8], in test [10] and in test [11] was “inactive” in each case. The compound was classed as inactive in [6], in test [7] and in test [15].

`Cl/C(=C\n1cncn1)c1ccc(Cl)cc1Cl`: the compound was classed as inactive in test [19], in test [6], in test [7] and in test [15]. Besides, the Potency result in test [4], in test [5], in [8], in test [9], in test [16] and in test [10] was “inactive” throughout. In addition, the Potency entry in [11] and in [20] was “inactive” each time. In [17], the max activation was -0.206%. In addition, the results for the Potency in test [18], in [13] and in [14] were 22.4 µM (active), 15.5 µM (active) and 1.38 µM (active), respectively.

As for `CN(C)CCCNCCCN`, the Potency result in test [2], in test [3], in test [4], in test [5], in test [9] and in [16] was “inactive” throughout. Besides, the Potency entry in test [10], in test [11] and in test [12] was “inactive” throughout. Besides, the outcome in test [6], in test [7] and in [15] was inactive. In test [13], the Potency is 70.7 µM (active).

For the compound `Oc1ccc(O)c2c(O)cccc12`, the Potency result in [2], in [3], in test [4], in test [5], in [9] and in [10] was “inactive” throughout. Besides, the Potency entry in [12] and in [13] was “inactive” in each case. Besides, the compound was called inactive in test [6], in test [7] and in test [15].

In the case of `C[C@H](CCC(=O)O)[C@H]1CC[C@H]2[C@@H]3[C@H](O)C[C@@H]4C[C@H](O)CC[C@]4(C)[C@H]3CC[C@]12C`, the Potency result in test [2], in [3], in [4], in [5], in test [8] and in [9] was “inactive” in each case. For the same compound, the Potency result in test [12], in [18] and in test [20] was “inactive” throughout. In [7], the compound was called inactive. For the same compound, the max activation in test [17] is -0.524%. The Potency in test [13] was 56.6 µM (active).
